CHT allo act – allosteric activators of human choline transporter CHT | Q9GZV3 | CHT-expressing cells, membrane potential dye, choline EC20; stronger effect = higher value; LV-AA mutant CHT in HEK293 cells | B-score at 10 µM | 310,000 tested, 0.49% active | AID 488977;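 active = initial fluorescence not abnormally high and integrated response B-score, plate-corrected, over 3 SD above library mean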
TMEM16A inh – inhibitors of mouse TMEM16A calcium-activated chloride channel | Q8BHY3 | normalized B-score (activity score, 25-100; higher = stronger inhibition) at 10 µM | HEK293 TMEM16A/YFP iodide influx fluorescence, ionomycin | AID 588511 | 310,000 tested, 1.2% active;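 active = ratio plate-corrected score three or more library SD toward inhibition, starting fluorescence score within five deviations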;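 note: score derived from kinetic fluorescence span divided by baseline fluorescence per well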
Target sequence (Q8BHY3 whole entry, looked up): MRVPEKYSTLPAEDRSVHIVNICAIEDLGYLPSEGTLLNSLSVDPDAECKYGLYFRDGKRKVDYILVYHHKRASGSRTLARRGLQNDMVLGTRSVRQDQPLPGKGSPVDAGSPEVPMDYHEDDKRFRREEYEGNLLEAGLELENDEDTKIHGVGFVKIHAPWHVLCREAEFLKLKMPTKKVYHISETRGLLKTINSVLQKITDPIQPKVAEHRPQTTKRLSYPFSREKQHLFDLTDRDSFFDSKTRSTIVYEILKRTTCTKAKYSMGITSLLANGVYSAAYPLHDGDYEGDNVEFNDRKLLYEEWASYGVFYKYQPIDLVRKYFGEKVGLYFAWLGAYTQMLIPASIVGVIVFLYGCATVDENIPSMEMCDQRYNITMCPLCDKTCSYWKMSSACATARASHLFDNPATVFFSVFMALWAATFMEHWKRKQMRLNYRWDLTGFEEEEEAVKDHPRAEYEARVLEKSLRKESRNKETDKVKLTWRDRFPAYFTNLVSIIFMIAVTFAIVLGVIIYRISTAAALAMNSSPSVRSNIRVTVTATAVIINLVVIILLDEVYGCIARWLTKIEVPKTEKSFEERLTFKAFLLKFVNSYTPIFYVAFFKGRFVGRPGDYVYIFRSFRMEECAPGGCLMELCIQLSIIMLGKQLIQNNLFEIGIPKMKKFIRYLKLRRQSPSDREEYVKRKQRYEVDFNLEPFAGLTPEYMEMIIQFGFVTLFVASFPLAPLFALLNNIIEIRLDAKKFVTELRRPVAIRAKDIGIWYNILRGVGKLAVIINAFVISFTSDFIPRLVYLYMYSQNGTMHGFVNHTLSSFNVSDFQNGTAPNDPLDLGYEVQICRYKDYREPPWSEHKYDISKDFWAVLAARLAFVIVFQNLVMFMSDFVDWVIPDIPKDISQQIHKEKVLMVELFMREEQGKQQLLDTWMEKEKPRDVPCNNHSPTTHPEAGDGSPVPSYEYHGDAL
CHT block – inhibitors of human choline transporter CHT. Q9GZV3. 310,000 tested, 0.86% active. AID 488975. B-score at 10 µM. CHT-expressing cells, membrane potential dye, choline response; stronger effect = lower value;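 active = B-score over 3 SD under the library average, and starting fluorescence ratio not unusually high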;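 note: choline stimulus applied at its EC90 after an EC20 pre-addition; B-score computed on integrated fluorescence ratio after choline addition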
ANO1 activ – activators or potentiators of mouse TMEM16A chloride channel | 340,000 tested, 0.3% active | HEK293 TMEM16A/YFP-H148Q/I152L, iodide quench fluorescence; stronger effect = lower value | B-score at 10 µM;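 active = fluorescence-ratio B-score plate-corrected deviation score at least 3 library SD below zero, with starting fluorescence score within 5 deviations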;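 note: channel opened by trigger with iodide after compound preincubation; score built on the fluorescence ratio of max minus min over baseline; more negative score means more quench and so TMEM16A activation or potentiation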
CHT inh conf – human CHT inhibition, confirmatory screen; shares compounds with CHT block; 2,400 tested, 70% active; AID 493221; CHT-expressing cells, choline membrane potential dye; LV-to-AA substituted CHT, HEK293 cells; CHT activity remaining % of control (stronger effect = lower value), % at 10 µM;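 active = choline transporter activity left, mean of duplicates at 10 µM, below buffer-only control mean minus 3 SD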;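 note: depolarization triggered by choline at its EC90 following an EC20 pre-addition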
HEK293 CHT ctr – activity in parental HEK293 cells lacking CHT; shares compounds with CHT block; membrane potential dye, choline response; active = decrease or increase beyond buffer ±3SD; membrane potential ratio readout (active if shifted either direction beyond buffer ±3SD; no single direction) at 10 µM; 2,400 tested, 4% active; AID 493222;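 note: parental cells lack the transporter so any hit is non-specific; ratio is peak minus trough fluorescence over baseline after EC90 choline challenge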
Large screens that a line does not name were inactive (follow-up assays come after a bar, where shown); ! = not confirmed by another sample. Compounds with a hit are over-represented: about 2.4% of the library has one in this group of screens.

CC(=O)SC(C[N+](=O)[O-])c1cn(C(C)=O)c2ccccc12 (stereo not given)	CHT block -5.5 | CHT inh conf 67% | HEK293 CHT ctr inactive
CC12CCC(=O)N1C(C(=O)NNC(=O)COc1ccccc1F)CS2 (stereo not given)	none (no result: CHT allo act, TMEM16A inh, CHT block)
CCOC(=O)c1ccc(NC(=O)c2ccc(C)c(S(=O)(=O)N3CCOCC3)c2)cc1	CHT block -5.5 | CHT inh conf 68.3% | HEK293 CHT ctr inactive
Cc1ccc(C(=O)NC2CCCCCC2)cc1S(=O)(=O)N1CCOCC1	none
CCC1CCCCN1S(=O)(=O)c1ccc(NC(=O)c2nc(S(C)(=O)=O)ncc2Cl)cc1 (stereo not given)	CHT block -6.44 | CHT inh conf 12.0% | HEK293 CHT ctr inactive
CCOc1ccc(Br)cc1CC(=O)O	none
CCOc1ccccc1N(C(=O)Cn1nnnc1-c1ccc(C)o1)C(CC)C(=O)NC(C)(C)C (stereo not given)	none
N#Cc1nc(Cc2cccc3ccccc23)oc1NCCCN1CCOCC1	CHT block -5.7 | CHT inh conf 69.1% | HEK293 CHT ctr inactive
O=C(NCc1ccc(F)cc1)C(C(=O)NCc1ccc(F)cc1)c1ncc(C(F)(F)F)cc1Cl	ANO1 activ -7.26
COc1ccccc1C(=O)COC(=O)C(CCSC)NC(=O)COc1ccccc1 (stereo not given)	none
O=C(CN1CCOCC1)N1CCN(S(=O)(=O)c2ccccc2)C1c1ccccc1 (stereo not given)	CHT block -6.9 | CHT inh conf inactive | HEK293 CHT ctr -9.76
Cc1nc(Nc2ccc(S(N)(=O)=O)cc2)sc1-c1ccccc1	none
O=C(NC1CCCCCCC1)NC1CCCCC1	CHT block -5.7 | CHT inh conf inactive | HEK293 CHT ctr inactive
Cc1ccnc(SCc2cc(=O)c(OC(=O)c3ccc(S(=O)(=O)N(C)C)cc3)co2)n1	CHT block -6.5 | CHT inh conf 58% | HEK293 CHT ctr inactive
O=C1c2ccccc2C(Nc2ccc(Cl)cn2)N1c1cccnc1 (stereo not given)	none
CC(NC(=O)CCN1C(=O)c2ccccc2C1=O)c1ccc2c(c1)CCCC2 (stereo not given)	CHT block -5.4 | CHT inh conf inactive | HEK293 CHT ctr inactive
Cc1ccc(C(=O)Nc2ccc(Cc3ccncc3)cc2)cc1[N+](=O)[O-]	TMEM16A inh 100, CHT block -5.6 | CHT inh conf inactive | HEK293 CHT ctr inactive
CNc1oc(Cc2cccc3ccccc23)nc1C#N	CHT block -6.94 | CHT inh conf 56.2% | HEK293 CHT ctr inactive
CCN1CCN(c2ncnc3scc(-c4ccc(C)cc4)c23)CC1	CHT block -9.9 | CHT inh conf 22% | HEK293 CHT ctr inactive
O=C(CCc1nnc(Cc2ccc(-c3ccccc3)cc2)o1)N1CCCC1	CHT block -5.42 | CHT inh conf 45.5% | HEK293 CHT ctr inactive
Cc1ccc(NCC(O)C(O)C(O)CO)c(N=Nc2ccccc2)c1C (stereo not given)	none
O=C(Nc1ccccc1C(=O)NCCCN1CCOCC1)c1ccc(F)cc1	CHT block -7.94 | CHT inh conf 37.6% | HEK293 CHT ctr inactive
O=C(Nc1nnc(-c2ccc(F)cc2)o1)c1cc(Cl)sc1Cl	CHT block -6.8 | CHT inh conf 63% | HEK293 CHT ctr inactive
N#Cc1c(Cl)cccc1N1CCCC1	CHT block -7.2 | CHT inh conf 49% | HEK293 CHT ctr inactive
Cc1cc(OC(=O)c2cccc(F)c2)c([N+](=O)[O-])c(=O)[nH]1	none
O=C1CSC(=S)N1N=Cc1c(O)ccc2ccccc12	none (no result: CHT allo act, TMEM16A inh, CHT block)
Cc1ccc(Oc2ccc(S(=O)(=O)NCC(C)(C)N3CCOCC3)cc2)cc1	CHT block -6.4 | CHT inh conf 39.8% | HEK293 CHT ctr inactive
Cc1ccccc1C(=O)NNC(=O)CSc1nnc(C)n1-c1ccccc1	none
C=CC[C@H](CC(=O)OC(C)(C)C)C(=O)OC[C@H]1CCCN1C(=O)[C@@H](CC=C)CC(=O)N(CCO)Cc1ccccc1	none (no result: CHT allo act, TMEM16A inh, CHT block)
Cc1ccccc1OCCC(=O)OCC(=O)NCCNC(=O)COC(=O)CCOc1ccccc1C	none
O=S(=O)(c1ccccc1)N1N=C(c2ccccc2)CC1c1ccco1 (stereo not given)	none (no result: ANO1 activ)
CCOC(=O)C1(CCOc2ccccc2)CCN(Cc2cccc(OC)c2)CC1	none
COc1cc(-c2nnc(SC/C=C/c3ccccc3)n2N)cc(OC)c1OC	CHT block -5.23 | CHT inh conf 67.3% | HEK293 CHT ctr inactive
CN1CCN(C(=O)c2ccc(CSc3nc4ccncc4n3Cc3ccc(F)cc3)cc2)CC1	none
CCn1c(N2CCN(S(=O)(=O)c3ccc(OC)cc3)CC2)nc2ccccc21	CHT block -7.9 | CHT inh conf 71% | HEK293 CHT ctr inactive
Cc1ccc(-c2csc3ncnc(-n4cnc5ccccc54)c23)cc1	CHT block -7.5 | CHT inh conf 24% | HEK293 CHT ctr inactive
CCCCSCCCNC(=O)c1ccc(CS(=O)(=O)c2ccc(OC)cc2)o1	none
CC/C(=N\O)c1c(O)c2c(n(-c3ccccc3)c1=O)CCCC2	none
O=C(Nc1cccnc1)c1cccc(S(=O)(=O)Nc2ccccc2F)c1	none (no result: CHT allo act, TMEM16A inh, CHT block)
CC(=O)Nc1cc(C(F)(F)F)ccc1Oc1cccc(Br)c1	none
CC(=O)Nc1ccccc1NC(=O)C(F)(F)F	none
O=C(COC(=O)c1cccc(OC(F)F)c1)Nc1ncccn1	none (no result: CHT allo act, TMEM16A inh, CHT block)
Cc1ccc(-n2cc(CN3CCN(c4ccccn4)CC3)c(-c3ccc(F)cc3)n2)cc1	none
CNc1nc(-c2ccc3c(c2)CCN3C(=O)c2cccc(F)c2)cs1	CHT block -5.21 | CHT inh conf inactive | HEK293 CHT ctr inactive
O=C(C1CCOCC1)N1CCC(CO)(CCc2ccccc2)CC1	none
N#CCCn1nc(-c2ccc(Br)cc2)cc1Nc1ccccc1NC(=O)C(F)(F)F	TMEM16A inh 100
O=C(Nc1cccc(C2=NCCN2)c1)Nc1cccc(C2=NCCN2)c1	none
COc1cc(/C=C2/C(=O)c3cccc([N+](=O)[O-])c3C2=O)c(Br)cc1O	TMEM16A inh 25, CHT block -7.2 | CHT inh conf 43% | HEK293 CHT ctr inactive
c1ccc(CCN2CCN(c3ncnc4c3cnn4-c3ccccc3)CC2)cc1	CHT block -5.3 | CHT inh conf 34% | HEK293 CHT ctr inactive
COc1ccccc1NS(=O)(=O)c1ccc(O)c(C(=O)OCC(=O)c2ccc(Cl)cc2Cl)c1	CHT block -5.33 | CHT inh conf 62.2% | HEK293 CHT ctr inactive
CC(C)(C)c1ccc(/C=C2\Oc3cc(O)ccc3C2=O)cc1	none
